Bioassay records from PubChem.
TIM10 inh: growth inhibitors of isogenic TIM10 control yeast, primary screen, counter-screen for tim10-1 yeast inhibitor project, luminescence, uHTS | S. cerevisiae TIM10 strain growth, BacTiter-Glo luminescence, 24 h | inhibition, % at 10 µM | 330,000 tested, 1.4% active;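 active = inhibition of 40% or more at the single tested concentration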;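 note: wild-type TIM10 isogenic control strain grown at permissive 25 °C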
tim23-1 inh: growth inhibitors of tim23-1 mutant yeast, primary screen, luminescence, uHTS; inhibition, % at 20 µM; S. cerevisiae tim23-1 growth, BacTiter-Glo luminescence, 24 h; AID 463212, 2010; 330,000 tested, 1.3% active;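 active = growth inhibition of the mutant yeast at or above 50%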;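 note: temperature-sensitive mutant grown at 25 °C; plate controls were DMSO-treated mutant yeast for no effect and medium wells lacking yeast for full effect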
tim10-1 inh: growth inhibitors of tim10-1 mutant yeast, primary screen, luminescence, uHTS | S. cerevisiae tim10-1 ts strain growth, BacTiter-Glo, 24 h | AID 463190, 2010 | 330,000 tested, 2.2% active | inhibition, % at 20 µM;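 active = inhibition of at least 40%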;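 note: mutant grown at 25 °C; 0% = DMSO wells with yeast and 100% = wells holding no yeast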
NALP3 yeast inh: NALP3 inflammasome inhibitors in reconstituted yeast, primary screen, luminescence, uHTS. Yeast reconstituted NLRP3/ASC/caspase-1, beta-gal luminescence, 24 h. inhibition, % at 10 µM. 330,000 tested, 0.39% active. AID 2825, 2010;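 active = inhibition of 50% or more; inactive = inhibition below 50%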;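 note: plate controls were induced DMSO wells for no effect and uninduced yeast grown without galactose for full effect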
SKKanGAS inh: S. pyogenes SKKanGAS growth inhibitors in kanamycin, primary screen, streptokinase expression inhibitor project, SKKanGAS strain, BacTiter-Glo luminescence; 6 h; inhibition, % at 7.5 µM; 300,000 tested, 1.3% active;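 active = mean replicate score, as percent of positive control median, at least 50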;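 note: strain carries kanamycin resistance gene driven by streptokinase promoter and grows in 40 µg/ml kanamycin; loss of luminescence reflects streptokinase promoter inhibition or plain growth inhibition; 0% = median of DMSO wells and 100% = positive control at its reference dose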
NALP1 inh: NALP1 inflammasome inhibitors in reconstituted yeast, colorimetric, S. cerevisiae, triplicate retest | S. cerevisiae NALP1/ASC/caspase-1 growth, X-gal OD620, 72 h | AID 2071, 2009 | inhibition, % at 10 µM | 280,000 tested, 0.61% active; in the data active = inhibition mostly above about 24%, no sharp cut-off; inactive = mostly below about 32%
NALP3 yeast conf: NALP3 inhibitors retested in yeast, confirmation, luminescence, single concentration; shares compounds with NALP3 yeast inh; yeast expressing human NALP3; inhibition, % at 10 µM; 1,300 tested, 81% active; AID 435006, 2010; in the data active = inhibition above about 48%
Casp1 ASC ctr: CASP1-PYCARD signaling inhibition in yeast, confirmatory test, counterassay for NLRP3 inhibitor program, one-dose. yeast expressing Caspase-1-ASC, luminescence counter screen. AID 488784, 2010. shares compounds with NALP3 yeast inh. 1,000 tested, 66% active. inhibition, % at 10 µM
NALP3 retest: NALP3 inhibitors in yeast, repeat test, confirmation, luminescence, single concentration, retest; shares compounds with NALP3 yeast inh; yeast expressing human NALP3, luminescence read-out; inhibition, % at 10 µM; 1,000 tested, 53% active; AID 488794, 2010
tim10-1 conf: growth inhibitors of tim10-1 mutant yeast, confirmation, single concentration, luminescence, S. cerevisiae. shares compounds with tim10-1 inh. S. cerevisiae tim10-1 ts strain growth, BacTiter-Glo, 24 h. inhibition, % at 20 µM. 7,400 tested, 56% active;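 active = inhibition of yeast growth at or above a set limit in either of two repeat tests at 20 µM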;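 note: tim10-1 mutant grown at permissive 25 °C to find synthetic lethal compounds; 0% = DMSO yeast wells and 100% = medium wells without yeast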
TIM10 conf: growth inhibitors of wild-type TIM10 yeast, confirmation, counter-screen for tim10-1 synthetic lethality project, single concentration, luminescence, S. cerevisiae | 4,600 tested, 63% active | shares compounds with TIM10 inh | inhibition, % at 10 µM | S. cerevisiae tim10 strain growth, BacTiter-Glo luminescence, 24 h | AID 463215, 2010;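 active = inhibition of yeast growth at or above a set limit in either of two replicates at 10 µM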;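 note: this counterscreen used the strain with wild-type TIM10; 0% = yeast with DMSO and 100% = medium wells lacking yeast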
tim23-1 confirm: tim23-1 mutant yeast growth inhibitors, confirmation, luminescence, single concentration; inhibition, % at 20 µM; S. cerevisiae tim23-1 growth, BacTiter-Glo luminescence, 24 h; 4,400 tested, 83% active; shares compounds with tim23-1 inh;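 active = inhibition above about 39% in either of two replicate wells at 20 µM, limit read from the data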;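 note: temperature-sensitive tim23-1 mutant grown at 25 °C; 0% = DMSO wells with yeast and 100% = medium wells without yeast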
Active calls of the source: *; . = not tested or not shown. This is a sample that favours compounds with a hit; in the whole collection about 4.9% have one here. Cut-off read from the data, not from the text of the source, unless noted: active = inhibition above about 50%; inactive = the rest.

SMILES	TIM10 inh	tim23-1 inh	tim10-1 inh	NALP3 yeast inh	SKKanGAS inh	NALP1 inh	NALP3 yeast conf	Casp1 ASC ctr	NALP3 retest	TIM10 conf	tim23-1 confirm	others
O=C(COC(=O)c1cc(Cl)ccc1O)c1ccc2c(c1)OCO2	0	2	-17	21	2	.	.	.	.	.	.
Cc1c(C(=O)Nc2nc3ccccc3[nH]2)oc2ccccc12	62*	59*	32	61*	21	30	31	.	.	30	74*
O=C(N/N=C/c1cccs1)c1ccc2ccccc2c1	47*	44	10	66*	-4	8	81*	68*	66*	27	.
CCn1c(C)nc2cc(C(=O)N/N=C/c3ccc(OC)c(O)c3)ccc21	11	11	10	6	31	23	.	.	.	.	.
CC(=O)N1CCN(c2ccccc2NC(=O)c2cc3ccccc3o2)CC1	-11	24	10	8	7	19	.	.	.	.	.
C=CCc1c(C)c(C#N)c2nc3ccccc3n2c1NCCN(C)C	80*	43	49*	54*	-1	33*	81*	78*	42	85*	.	tim10-1 conf=60*
CCOC(=O)N1C(=O)C2(CCCCC2)N(c2ccccc2Cl)C1=S	57*	78*	60*	64*	2	38	67*	34	51*	-2	68*	tim10-1 conf=52*
Nc1nc2sc3c(c2c(=O)s1)CCCC3	44*	73*	54*	71*	0	3	83*	70*	80*	33*	52*	tim10-1 conf=25
O=C(Nc1cccc(F)c1)c1ccccc1	53*	50*	11	60*	1	2	84*	68*	68*	47*	66*
Cc1csc(=NC(=O)c2ccccc2)n1C	44*	55*	3	62*	4	2	75*	73*	68*	38*	54*
C=CCc1ccccc1OCC(=O)NNC(=S)NCc1ccccc1	15	35	17	17	7	-3	.	.	.	.	.
CCOC(=O)C1CCCN(CC(=O)Nc2nc(-c3ccccc3)cs2)C1 (stereo unspecified)	12	39	39	40	2	16	.	.	.	.	.
O=[N+]([O-])c1cccc(-c2nc3ccccc3s/c2=N/O)c1	57*	82*	71*	4	20	15	.	.	.	69*	54*	tim10-1 conf=55*
O=c1c2ccccc2nc(-c2ccc(Cl)c(Cl)c2)n1O	62*	79*	49*	65*	37	-3	42	26	33	55*	73*	tim10-1 conf=30*
Cc1ccc(-n2nnnc2SCC(=O)N2CCc3ccccc3C2)cc1	41*	54*	46*	70*	-4	-6	76*	77*	74*	34*	41*	tim10-1 conf=41*
Cc1ccc(NC(=O)C(=O)N2CCCC2)cc1Cl	-7	7	3	40	-13	35	.	.	.	.	.
CCCCNC(=O)[C@]1(C)CCC[C@@]2(C)C3CC[C@@]4(C)C[C@]3(CCC21)CC4=O (stereo partly specified)	59*	27	-2	54*	.	.	50*	60*	53*	15	.
COc1ccc(N2CC(C(=O)Nc3nc4ccc(OC)cc4s3)CC2=O)cc1 (stereo unspecified)	-5	34	33	15	3	6	.	.	.	.	.
O=S(=O)(Nc1ccc(N=Nc2ccccc2)cc1)c1ccccc1	42*	41	55*	59*	3	36	3	.	.	-3	.	tim10-1 conf=51*
COc1ccc(NC(=O)COc2ccc3c(c2)OCO3)cc1	2	4	-52	6	2	3	.	.	.	.	.
Cc1c(C(=O)N2CCN(C(c3ccccc3)c3ccccc3)CC2)oc2ccccc12	17	25	7	15	.	.	.	.	.	.	.
Cn1c(=O)c2c(O)c(C=NCc3ccccc3)c(=O)n(C)c2n(C)c1=O	11	12	5	12	-1	3	.	.	.	.	.
CC(C)(C)c1ccc(C(=O)NCCN2CCOCC2)cc1	27	9	-4	7	1	.	.	.	.	.	.
Cc1cc(C(=O)N/N=C/C=C/c2ccccc2[N+](=O)[O-])c(C)o1	56*	55*	45*	2	-3	12	.	.	.	41*	57*	tim10-1 conf=44*
CN=C1S/C(=C\c2ccc(O)c(Br)c2)C(=O)N1C	37	62*	56*	68*	29	20	84*	78*	72*	.	63*	tim10-1 conf=50*
SMILES	TIM10 inh	tim23-1 inh	tim10-1 inh	NALP3 yeast inh	SKKanGAS inh	NALP1 inh	NALP3 yeast conf	Casp1 ASC ctr	NALP3 retest	TIM10 conf	tim23-1 confirm	others
O=C(N/N=C/C(Br)=C\c1ccccc1)c1ccco1	-15	66*	-88	64*	-1	8	77*	74*	54*	.	45*
CCC(OCC(O)CN1CCCCC1)c1ccccc1 (stereo unspecified)	-5	-8	-21	12	-1	12	.	.	.	.	.
Cc1ccc(Cl)cc1N1CCN(C(=O)c2ccccc2SCC(=O)N2CCCC2)CC1	1	12	7	20	.	.	.	.	.	.	.
COc1ccc(CC(=O)Nc2c3c(nn2C(C)(C)C)CS(=O)(=O)C3)cc1OC	8	1	4	9	2	8	.	.	.	.	.
NC(=O)N/N=C/c1ccc2cccc(OCc3ccccc3)c2n1	14	22	-2	13	-2	-1	.	.	.	.	.
COc1ccccc1C(=O)Nc1nc2ccccc2[nH]1	68*	85*	67*	60*	90*	12	78*	79*	31	55*	83*	tim10-1 conf=66*
CCN1C(=O)c2cccc3c(S(=O)(=O)N(C(=O)c4cccnc4)c4ccc(OC)cc4)ccc1c23	-8	46	5	1	17	26	.	.	.	.	.
Oc1ccc(N=Nc2ccc(Br)cc2)c(O)c1	48*	68*	37	58*	5	23	73*	44	36	64*	2
